The record followed here is PubChem BioAssay AID683 (University of Pittsburgh Molecular Library Screening Center, 2007).

This is one part of the list. Unmarked numbers belong to inactive results. Cut-off read from the data, not from the text of the source: active = EC50 below about 50 µM; inactive = the rest.

This experiment in a line: redox cycling H2O2 generation, 1 mM DTT, dose response, artefact control, biochemical, 1.0 mM DTT, Cdc25B catalytic domain (AID 683). As to conditions: cell-free redox cycling H2O2 generation.

As a reminder, the EC50 is the midpoint of the concentration-response curve. For the compound `COc1cccc2c(C)c(C(=O)O)[nH]c12`, the EC50 is more than 50 µM. As to `c1ccc(CSc2nnc(-c3ccco3)c(-c3ccco3)n2)cc1`, the EC50 was more than 50 µM.
